ALDH1A1 inh: blocks purified human ALDH1A1 activity; Potency, µM (top dose mostly 75.3 µM), without a hit: top-dose activity, negative = inhibition, actives largely listed as inhibitors; P00352; Purified ALDH1A1, NADH fluorescence, propionaldehyde substrate; AID 1030; 7.3% of 220,000 active; active = well fitted inhibition curve with a large enough effect, not every such curve was filed as active; inconclusive = small, poorly fitted or top-dose-only effect, or another doubt; inactive = no such curve, though single readings can be large or run the other way;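 also: plate controls were no enzyme wells and a reference inhibitor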
HTT aggregate: inhibitors of mutant huntingtin aggregate formation in PC12 cells; PC12 HttQ103-GFP aggregates, Acumen cytometry, 40 h; Potency, µM (highest dose often 46.1 µM), inactives show at the highest dose activity change, negative = inhibition, hits mostly inhibitors; AID 1688; 1.1% of 220,000 active; also: % is scaled to controls: 0 for no effect and ±100 for the full control effect; nearly all actives have a fitted effect of over 60% in size
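PC12 cells stably carrying ecdysone-inducible HTT exon 1 Q103–GFP were induced with tebufenozide (100 nM final) and treated with library compounds in titration. GFP aggregates in lysates were counted by laser scanning cytometry.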
Lamin A splicing: LMNA splicing modulation; HeLa LMNA splicing GFP/RFP minigene ratio, 48 h; Potency, µM (top dose mostly 46.1 µM), for the others: top-dose ratio change, negative = inhibition, usual class: inhibitors; 0.01% of 200,000 active; active = well fitted inhibition curve with a large enough effect in the signal ratio, with a control signal flat, not every such curve was filed as active; inconclusive = small, poorly fitted or top-dose-only effect, or effect the other way, or a change in a side signal; the % refers to the signal ratio; also: % is scaled to controls: 0 for no effect and ±100 for the full control effect
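S3 HeLa stable clones carrying a lamin A-EGFP splicing minigene plus DsRed2 were seeded at 600 cells/well in Opti-MEM with 2% FBS, pin-dosed and incubated 48 h at 37°C. Acumen cytometry (488 nm) gave the GFP/RFP total-intensity ratio.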
HTT cytoprotect: cytoprotection in Huntington HTT-Q103 PC12 cell model; PC12 HTT-Q103 induced, cytoprotection, ATP luminescence, 40 h; Potency, µM (highest dose often 56.4 µM), for inactives: cytoprotection (ATP increase), actives largely listed as activators; 0.14% of 230,000 active; also: % of control where 0% means no effect; nearly all actives have a fitted effect of over 45% in size
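ATP quantification (ATPlite) reports survival of PC12 cells in which tebufenozide, 100 nM final, switches on Htt exon 1 with 103 glutamines linked to GFP; compounds are titrated.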
HPGD inh: HPGD (human) dehydrogenase inhibition; P15428; 4.3% of 150,000 active; AID 894; purified HPGD, NADH fluorescence kinetic, PGE2 substrate; Potency, µM, inactives show at the highest dose activity change, negative = inhibition, usual class: inhibitors; active = well fitted inhibition curve with a large enough effect, not every such curve was filed as active; inconclusive = small, poorly fitted or top-dose-only effect, or another doubt; inactive = no such curve, though single readings can be large or run the other way; also: % is scaled to controls: 0 for no effect and ±100 for the full control effect
Target sequence (P15428 whole entry, looked up): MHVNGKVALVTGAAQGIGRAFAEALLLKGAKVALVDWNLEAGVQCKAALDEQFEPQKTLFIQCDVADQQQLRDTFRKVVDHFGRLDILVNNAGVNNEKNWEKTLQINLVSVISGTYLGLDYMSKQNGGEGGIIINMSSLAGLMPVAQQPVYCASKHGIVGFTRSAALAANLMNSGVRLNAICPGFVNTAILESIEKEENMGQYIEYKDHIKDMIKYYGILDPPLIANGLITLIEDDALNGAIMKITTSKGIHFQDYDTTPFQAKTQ
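NADH formation kinetics: reaction with 30 uM PGE2 and 1 mM NAD+ (final), 20 nM enzyme, Tris-HCl pH 8 with Tween 20, after 15 min compound preincubation at room temperature. Fluorescence change, last versus first of five reads.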
Active calls of the source: *; ? = inconclusive; · = no result given; [ ] = remark or other dose. A selection: hits, their analogues and other compounds. The true share with any hit is near 8.8%. Unless noted, calls follow the shape of the dose curve; as a rule, active = well fitted curve in the direction sought with a large enough effect; inconclusive = small, poorly fitted or top-dose-only effect, or another doubt; inactive = no such curve, though single readings can be large; an effect the other way counts as inactive or inconclusive. Potency is read from the fitted curve at half-maximal effect.

SMILES	ALDH1A1 inh	HTT aggregate	Lamin A splicing	HTT cytoprotect	HPGD inh
O=[N+]([O-])c1ccc2c(c1)nc1n2CCCCC1	0%	1%	-4%[46 µM]	-14%	·
Cc1ccc(NC(=S)NC(=O)c2c(-c3ccccc3Cl)noc2C)cc1	7.9µM*	20%	-12%	16%	-16%
CCCCN1CC(COc2ccccc2)OC1=O (stereo not given)	-4%	17%	11%	-13%	-10%
COc1ccc(Cl)cc1NC(=O)CN(C)CC(=O)NC(C)c1ccccc1 (stereo not given)	?	4%	·	-21%	·
CCCCOc1ccc(Cl)cc1CSc1n[nH]c(C)n1	6%	-6%	12%	-35%	-8%
O=C(N/N=C1/SCC(=O)N1Cc1ccco1)c1ccccc1F	?	-13%[9.22 µM]	·	-13%[10 µM]	·
Cc1cccc(Nc2nnc(SCc3cc(=O)n4cc(C)ccc4n3)s2)c1	-9%	-6%	3%	21%[10 µM]	16µM*
COC(=O)[C@H](C)NC(=O)C/C=C\[C@@H](C)CO	8%[13.5 µM]	·	·	?	·
COC(=O)c1sccc1NC(=O)CN(C)NS(=O)(=O)c1ccc(Cl)cc1	2.5µM*	-21%	0%	9%	-9%
CC(C)N(Cc1ccccc1)C(=O)CCS(=O)(=O)c1cc2c(cc1Cl)NC(=O)CO2	·	·	9%[46 µM]	·	·
O=C1C[C@@H](O)[C@@H](O)[C@H]2[C@@H]3C(=O)N(c4cccc(Oc5ccccc5)c4)C(=O)[C@@H]3CC[C@H]12	12%[13.5 µM]	·	·	-292%[10 µM]	·
O=C(Oc1coc(CSc2ncccn2)cc1=O)c1cccc([N+](=O)[O-])c1	1.8µM*	-20%	·	-21%	·
N#Cc1cccc(-c2nc(NCCN3CCOCC3)c3ccccc3n2)c1	18µM*	·	?	-86%	·
C[C@@H](c1ccccc1)N1C(=O)[C@H]2[C@@H]3[C@H](O)[C@H](O)CC(=O)[C@H]3CC[C@H]2C1=O	0%[13.5 µM]	·	·	1%[10 µM]	·
CC1(C)N=C(N)N=C(N)N1c1cccc(OCc2cccc([N+](=O)[O-])c2)c1	0%[13.5 µM]	·	·	-1%[10 µM]	-3%
COc1cccc(CS(=O)(=O)c2nnnn2CC(C)C)c1	?	·	·	?	-2%
Cc1ccccc1CSCC(=O)NC1CCCC1	8%	-6%	2%	-13%	18µM*
COc1cc(C(=O)NC(=S)N(C)Cc2ccccc2)cc(OC)c1OC	?	-16%	·	-27%	·
Cc1ccc2nc(N3C(=O)C(O)=C(C(=O)c4ccco4)C3c3cccs3)sc2c1 (stereo not given)	?	-8%	1%	-15%	14µM*
COC(=O)[C@@]1(Cc2ccc(OC)cc2)[C@H]2c3cc(C(=O)N(C)C)n(Cc4ccc(C)o4)c3C[C@H]2CN1C(=O)c1ccccc1	?	·	·	22%	25µM*
CCn1c(SCC(=O)c2ccccc2)nnc1-c1cnccn1	-8%	-11%	12%	5%	18µM*
Cc1ccc(Nc2cc(-n3cccn3)ncn2)c(C)c1	?	2%[9.22 µM]	1%	-4%	-5%
CC(=O)Oc1ccc(OC(C)=O)c(SCCCCCN2CCOCC2)c1	3%	?	?	-97%	18µM*
O=C1COc2ccc(N3C(=O)C=CC3=O)cc2N1	6.3µM*	2%[9.22 µM]	·	-23%	·
Cc1cc(C2=NNC(=Nc3ccccc3)SC2)c(C)n1C	?	-8%	·	5%	·
SMILES	ALDH1A1 inh	HTT aggregate	Lamin A splicing	HTT cytoprotect	HPGD inh
Cn1c(=O)c2nc(SCC(=O)Nc3ccc(Cl)c(Cl)c3)n(C)c2n(C)c1=O	·	·	1%[46 µM]	·	·
CC1CCCC(C)N1C(=O)COc1ccccc1F (stereo not given)	6%	·	5%[46 µM]	·	·
OCC(O)C(O)C(O)C(O)C(O)CO (stereo not given)	-7%	·	-10%	·	-8%
Cc1ccc(-c2nnn(CC(=O)N(CC(=O)NCc3ccccc3)c3cccc(C)c3C)n2)o1	10µM*	6%	-14%	13%[10 µM]	25µM*
CCc1ccc(C(=O)Cn2ncc(Cl)c(Cl)c2=O)cc1	14µM*	?	?	-100%	-2%
O=C1NC(=S)N/C1=C/c1cc([N+](=O)[O-])ccc1N1CCOCC1	25µM*	6%	-23%[46 µM]	-16%	·
CCCCn1c2c(c(=O)n(C)c1=O)C(c1ccc(OC)cc1)N1CCCCCC1=N2 (stereo not given)	0.14µM*	5%	2%	-68%	-11%
CCSC1=NSC2=NC(=O)/C(=C\c3coc4ccccc4c3=O)C(=N)N12	?	18%	-17%	41%[10 µM]	28µM*
Cc1sc(NC(=S)NC(=O)c2ccc(C(C)(C)C)cc2)c(C#N)c1C	?	-17%	?	-24%	-15%
CC(C)(C)NC(=O)COC(=O)c1ccc(NC(=O)CC#N)cc1	19%	-20%	·	-39%	·
O=C(/C=C/c1ccccc1Cl)NCc1cccs1	?	20%	-9%	-26%[10 µM]	14µM*
CCC1CCCCN1CCCNC(=O)c1ccc(N2CCOCC2)c(NS(=O)(=O)c2ccc(OC)cc2)c1 (stereo not given)	?	1%	·	-28%	·
Cc1cccc(OCCNc2cc(N3CCN(C)CC3)ccc2[N+](=O)[O-])c1	-9%	0%	-14%	8%[10 µM]	-23%
COc1ccc(OC)c(C2C3=C(CC(C)(C)CC3=O)Nc3nnnn32)c1 (stereo not given)	10%	6%	-5%	26%[10 µM]	-13%
CN(CCO)Cc1ncccc1O	-3%[13.5 µM]	·	·	6%[10 µM]	-10%
Cc1ccccc1NC(=O)c1cn(-c2ccccc2)nc1-c1ccccc1	4%	-30%	?	-16%[10 µM]	-6%
COc1ccc(C)cc1NS(=O)(=O)c1c(C(=O)N2CCCCCC2)c(C)n(C)c1C	·	·	-7%[46 µM]	·	·
N/C(=N\c1nc(CSc2nnnn2-c2ccccc2)cc(=O)[nH]1)Nc1ccccc1	5µM*	2%[9.22 µM]	?	4%[10 µM]	·
CCOC(=O)c1csc(NC(=O)CSc2nnnn2-c2ccc(OC)cc2)n1	5%	?	-6%	3%[10 µM]	-3%
Cc1ccc(NC(=O)c2cc(N3C(=O)C=CC3=O)ccc2N2CCOCC2)cc1Cl	0.25µM*	?	?	·	1.3µM*
COc1ccc(Nc2nc(OC)nc(N3CCOCC3)n2)cc1	3%	-12%[9.22 µM]	·	13%[10 µM]	·
O=S(=O)(NCC1CCN(S(=O)(=O)c2ccccc2)CC1)c1ccccc1	1.6µM*	-10%	-6%	10%	-2%
CC1=C(/C=C/C(C)=C/C=C/C(C)=C\CO)C(C)(C)CCC1	25µM*	·	·	7%	·
COC(=O)C1=C(C(=O)OC)[C@@H]2N(Cc3ccccc3)c3ccccc3[C@@]23C[C@@H](C(=O)OC)N(C(=O)c2ccco2)C3=N1	-1%[13.5 µM]	·	11%[9.22 µM]	-10%[10 µM]	-10%
CCn1c(SCc2ccccc2)nnc1C1CCCCC1	?	-6%	-4%	-8%[10 µM]	·
N#C/C(=N\Nc1ccc(S(=O)(=O)N2CCCCC2)cc1)C(N)=S	13µM*	?	?	?	-28%
c1ccc(-c2nc3c([nH]2)CCc2nonc2-3)cc1	4.5µM*	-22%	·	-20%	·
COCCNC(=O)c1cccc(NS(=O)(=O)c2cccc3cccnc23)c1	?	1%	2%	·	4%
